Compounds with a hit are over-represented: about 6.1% of the library has one in this group of screens.
D3 ag: qHTS of D3 Dopamine Receptor Agonist: qHTS | D(3) dopamine receptor (Homo sapiens), P35462 | D3R DiscoveRx beta-arrestin cells, luminescence, 90 min | max activation, % | actives 0.58% (n = 410,000) | AID 652048, 2013; in the data active = max activation above about 30%
Target sequence (P35462 whole entry, looked up): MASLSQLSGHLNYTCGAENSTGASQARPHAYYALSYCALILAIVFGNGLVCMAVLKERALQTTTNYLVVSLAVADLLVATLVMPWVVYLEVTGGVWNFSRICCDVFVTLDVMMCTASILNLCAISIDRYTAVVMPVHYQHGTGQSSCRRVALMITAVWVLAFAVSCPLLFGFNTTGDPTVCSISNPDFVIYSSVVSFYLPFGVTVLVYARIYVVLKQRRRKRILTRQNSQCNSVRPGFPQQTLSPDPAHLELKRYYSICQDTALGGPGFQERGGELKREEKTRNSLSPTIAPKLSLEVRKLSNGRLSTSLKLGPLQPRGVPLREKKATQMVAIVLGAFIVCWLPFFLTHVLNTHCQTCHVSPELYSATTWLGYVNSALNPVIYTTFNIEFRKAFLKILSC
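Agonist-mode cell screen: cells plated at 1500/well and incubated overnight at 37 °C, then exposed to library compounds for 90 min at 37 °C. Detection reagent was added for 30–60 min at room temperature, and luminescence was read.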
D1 potentiator: Potentiators of Human D1 Dopamine Receptor: qHTS. AID 504651, 2011. potentiation, % at 10 µM. actives 0.036% (n = 360,000). HEK293 TREx D1 cells, calcium flux, dopamine EC20 potentiation; in the data active = potentiation above about 30%
DRD3 antagonist: qHTS of D3 Dopamine Receptor Antagonist: qHTS; D(3) dopamine receptor (Homo sapiens), P35462; D3R cells, DiscoveRx beta-arrestin luminescence, antagonist mode; active compounds read low; max response, negative = inhibition, %; actives 2.5% (n = 360,000); in the data active = max response below about -50%; inconclusive = no clear call, values can overlap the other calls
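Cells expressing the human receptor were seeded at 1500 cells/well, incubated overnight at 37 degrees C in 5% CO2, then exposed to library compounds with dopamine controls for 90 minutes at 37 degrees C before luminescent detection.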
ERG Ets-DNA blk: qHTS for Small Molecule Inhibitors of the ERG Ets/DNA interaction. Transcriptional regulator ERG (Homo sapiens), P11308. fluorescence polarization, His-ERG Ets domain / labelled DNA. Potency, µM (top dose mostly 76.9 µM), hits mostly inhibitors. actives 0.028% (n = 370,000); active = well fitted inhibition curve with a large enough effect in the polarisation, with a control signal flat; inconclusive = small, poorly fitted or top-dose-only effect, or effect the other way, or a change in a side signal; inactive = no such curve, though single readings can be large or run the other way; the % refers to the polarisation;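 note: polarization taken with two DNA probes labelled with fluorescein and Texas red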
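His-tagged ERG Ets domain (1 uM in the protein solution; 300mM KCl, 50mM Tris-HCl, 1mM EDTA, 1mM DTT, pH 7.5) received compound, then a probe mix of 5 nM fluorescein-DNA and 100nM Texas-615-DNA. Fluorescence polarization was read for both dyes.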
D1 antagonist: Antagonist of Human D 1 Dopamine Receptor: qHTS | D(1A) dopamine receptor (Homo sapiens), P21728 | activity change, negative = inhibition, % at 10 µM | AID 504652, 2011 | HEK293 TREx D1 cells, calcium flux, dopamine EC80; active compounds read low | actives 3.2% (n = 360,000); in the data active = activity change below about -30%
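Calcium flux readout: force-coupled, inducible Hek293 Trex D1 line, cells induced overnight at 30 C with tetracycline, dye-loaded 30–90 min at RT. Antagonism scored against EC80 dopamine challenge given 180 s after compound.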
D1 ag: Allosteric Agonists of the Human D1 Dopamine Receptor: qHTS | D(1A) dopamine receptor (Homo sapiens), P21728 | HEK293 T-REx D1 cells, calcium flux, agonist mode | activation, % at 2 µM | actives 1% (n = 360,000) | AID 504660, 2011; in the data active = activation above about 30%
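Agonism was scored from calcium flux recorded over 180 s (1 read/s) after pintool compound addition, following a 10-cycle baseline. Cells were inducible force-coupled HEK293 TREx D1, plated overnight at 30 C and loaded with no-wash calcium dye.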
A number is an active result; n = inactive; u = inconclusive; x = no result shown; ! = not active in a repeat.

SMILES | D3 ag | D1 potentiator | DRD3 antagonist | ERG Ets-DNA blk | D1 antagonist | D1 ag
COc1ccc(CNC(=O)CSc2nc3ccc(N)cc3s2)cc1 | n | n | n | n | -31.9 | n
Cc1cccc(C)c1NC(=O)NC1CC2CCC(C1)N2Cc1cccs1 (stereo not drawn) | n | n | n | x | n | n
COc1ccc(CC2(CO)CCN(S(=O)(=O)c3c(C)nn(C)c3C)CC2)cc1 | n | n | n | n | n | n
CC(Cc1cccc(C(F)(F)F)c1)NCCOC(=O)c1ccccc1 (stereo not drawn) | n | n | -99 | n | n | n
CSc1cccc(NC(=S)N(CCCN2CCC(C)CC2)Cc2cccs2)c1 | n | n | -76 | n | n | n
CC(/C=N/NC(=O)Cn1nnc(N)n1)=C\c1ccc(C(C)C)cc1 | n | n | n | n | n | n
Cc1cccc(NNC(N)=S)c1C | n | n | n | n | n | n
COc1ccc([C@]23Cc4ccccc4C(O2)C2=C(CC4(CCCCC4)OC2=O)O3)cc1 | x | n | x | x | n | n
Brc1ccccc1OCCN1CCCC1 | n | x | -62 | n | x | x
O=C(COc1ccccc1O)NCCN1CCOCC1 | n | n | n | n | n | n
O=C(NC(=S)Nc1cccc(CO)c1)c1ccc(-c2ccccc2)cc1 | n | n | n | n | n | n
COc1cc(-c2nc(C(=O)NCC3CCCO3)cc3c2[nH]c2ccccc23)cc(OC)c1OC (stereo not drawn) | 33 | n | n | n | n | n
CC(=O)c1sc(NC(=O)c2ccc3c(c2)OCO3)nc1C | n | n | n | n | n | n
COc1cccc(OCCNC(=O)Nc2cc(F)c(F)cc2Cl)c1 | n | n | n | n | -40 | n
CCCc1nc(SCC(=O)Nc2ccc(N3CCOCC3)cc2)c2ccccc2n1 | n | n | n | n | -35.6 | n
Cc1ccc(CN2CC[C@H]3C=CCc4cccc(c43)C2)cc1 | n | n | -123 | n | x | n
CN(C)CCn1cnc2c1c(=O)[nH]c(=O)n2Cc1ccccc1 | n | n | n | n | n | n
O=C(Nc1ccnn1C1CCN(Cc2ccc3nonc3c2)CC1)c1cccc(F)c1 | n | n | n | n | -39 | n
CCCOc1ccc(CCC(=O)N/N=C/c2ccncc2)cc1 | n | n | n | n | -36 | n
O=C(Nc1ccc(F)cc1)c1cncs1 | n | n | n | n | n | n
c1cnc(Oc2ccc3oc4ccccc4c3c2)nc1 | n | n | n | n | n | n
COC(=O)[C@@]12CCCCN1[C@H](c1ccc(-c3ccc(F)cc3)cc1)[C@H]1C(=O)N(C)C(=O)[C@H]12 | n | x | n | n | x | x
C=C(C)c1cccc(C(C)(C)NC(=O)Nc2ccc(C)cn2)c1 | n | n | n | x | n | 30.1
CN(C)S(=O)(=O)N(CC(=O)Nc1cccc(F)c1)c1ccccc1 | n | n | n | n | n | n
CC(=O)Nc1ccc(OCC(O)CN2CCN(c3cccc(Cl)c3)CC2)cc1 (stereo not drawn) | 34 | n | n | n | n | n
SMILES | D3 ag | D1 potentiator | DRD3 antagonist | ERG Ets-DNA blk | D1 antagonist | D1 ag
Cc1cc(F)ccc1S(=O)(=O)Nc1ccc2oc3c(c2c1)CC(C)CC3 (stereo not drawn) | n | n | x | n | n | 37
COc1ccccc1C(=O)N1CC(=O)Nc2ccc(C)cc2C1c1ccc(F)cc1 (stereo not drawn) | n | n | u | n | n | n
NS(=O)(=O)c1cc(C(=O)NC2CCSc3ccccc32)ccc1Cl (stereo not drawn) | n | n | n | n | n | n
COc1cccc(-c2ccc(NC(=O)C3CCCN(Cc4ccccn4)C3)cc2)c1 (stereo not drawn) | n | x | n | x | x | x
CN(C)c1cccc(C(=O)Nc2ccc3nc4n(c(=O)c3c2)CCCCC4)c1 | n | x | -60.6 | n | n | n
O=C(NCCc1ccc(C(F)(F)F)cc1)C1CCC(=O)N(CCCN2CCCC2=O)C1 (stereo not drawn) | n | n | n | n | -40.5 | n
Oc1ccc(NCc2ccc(OCc3ccccc3Cl)cc2)cc1 | n | n | x | u | n | n
CCOc1ccccc1NC(=O)CN(c1cc(C)cc(C)c1)S(=O)(=O)c1c(C)noc1C | n | n | n | n | -40 | n
COCCNC(=S)NNC(=O)c1cc(-c2cccnc2)nc2ccccc12 | n | n | n | n | n | n
C[C@H](O)[C@@H]1CN2CCc3c([nH]c4ccccc34)[C@@H]2C[C@@H]1N(C)C(=S)NCCc1ccccc1 | n | x | n | x | x | x
CC(C)(C)c1ccc(C(=O)NC(Cc2c[nH]c3ccccc23)C(=O)OCC(=O)c2ccccc2)cc1 (stereo not drawn) | n | n | x | n | n | n
Cc1nc(NC(=O)CSc2nccn2C)sc1C(=O)N(C)C | n | n | n | n | n | n
C=C(C)CSc1ncc(-c2cccc(C(F)(F)F)c2)cn1 | n | n | n | n | n | n
Cc1ccc(C(=O)NC(C#N)=C(Cl)Cl)cc1 | n | n | -61 | n | n | n
O=C(N/N=C/c1ccc(OC(=O)c2ccccc2)c([N+](=O)[O-])c1)c1ccc(O)cc1 | n | n | n | n | -33 | n
CN1Cc2c(N3CCOCC3)nc3sc(C#N)c(N)c3c2CC1(C)C | n | n | n | n | n | n
CCN(c1ccccc1)S(=O)(=O)c1ccc2[nH]cc(C(=O)N3CCOCC3)c(=O)c2c1 | n | n | n | n | n | n
CCC1C/C(=C\c2cc(OC)c(OC)cc2OC)C(=O)/C(=C/c2cc(OC)c(OC)cc2OC)C1 (stereo not drawn) | n | n | n | n | n | n
O=C(c1ccccc1NS(=O)(=O)c1cccs1)N1CCOCC1 | n | n | n | n | n | n
CCN(CC(=O)NCCc1ccccc1)S(=O)(=O)c1ccc(Br)cc1 | n | n | n | x | -37 | n
COc1ccc(C(C(=O)NC2CCCC2)N(Cc2ccco2)C(=O)c2snc(C(N)=O)c2N)cc1OC (stereo not drawn) | n | n | n | n | -33 | n
Cc1ccc(SCCOCCN2CC(C)OC(C)C2)cc1 (stereo not drawn) | n | n | n | n | n | n
COc1ccc(CN2CC34C=CC(O3)C(C(=O)O)C4C2=O)cc1 (stereo not drawn) | n | x | n | n | -58 | n
O=C1c2cccc3cccc(c23)C(=O)N1Cc1cccnc1 | n | n | n | n | n | n
COc1ccc(C(=O)N2CC(=O)Nc3ccc(C)cc3C2c2ccccc2)c(OC)c1 (stereo not drawn) | n | n | x | n | -45.4 | n
OCCCCNCc1ccc(OCc2ccc(Cl)cc2)cc1 | n | n | n | x | -51 | n

Compound activity deposited in PubChem by National Center for Advancing Translational Sciences (NCATS).
